# Bioassay records (PubChem)
# HEK293 cAMP cs: qHTS Assay for Agonists of the Thyroid Stimulating Hormone Receptor: Activators of Intracellular cAMP Concentrations in Parental HEK 293. actives 2.5% (n = 73,000). Potency, µM (top dose mostly 57.1 µM), for the others: at the top dose activation, usual class: activators. parental HEK293 CNG cAMP sensor, membrane potential fluorescence; also: % of control where 0% means no effect; nearly all actives have a fitted effect of over 55% in size
#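 Parental HEK 293 cells stably expressing a modified CNG channel (no TSHR) report cAMP rise as membrane depolarization. Membrane potential dye with 100 uM RO 20-1724 was loaded for 60 min at room temperature, then compound added for 30 min; fluorescence read at 590 nm.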
# CRE-bla Fsk: Cell signaling CRE-BLA (Fsk stim); CHO CRE-bla reporter (cAMP response element driving beta-lactamase), forskolin EC10, beta-lactamase ratio; Potency, µM (highest dose often 38.2 µM), inactives show top-dose activity change, negative = inhibition, most hits filed as activators; actives 2.5% (n = 71,000); AID 662, 2007; active = well fitted activation curve with a large enough effect in the signal ratio, with a control signal flat, not every such curve was filed as active; inconclusive = small, poorly fitted or top-dose-only effect, or effect the other way, or a change in a side signal; the % refers to the signal ratio; also: % of control where 0% means no effect
#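 Titrated compounds plus EC10 NKH 477 on CHO CRE-bla cells, 3 h, 37 °C. CCF4, 2 h RT. Ratio 460/530 nm → AC50.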
# Tau fil binding: qHTS Assay for Tau Filament Binding. Microtubule-associated protein tau (Homo sapiens), P10636. actives 2% (n = 71,000). recombinant tau filaments, thioflavin S fluorescence, 15 h; filaments grown with octadecylsulfate alongside compound. Potency, µM (highest dose often 57.1 µM), without a hit: top-dose activity change, negative = inhibition. AID 596, 2007;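 also: % is scaled to controls: 0 for no effect and ±100 for the full control effect; actives lower thioflavin S fluorescence by blocking filaments or displacing dye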
# Target sequence (P10636 whole entry, looked up): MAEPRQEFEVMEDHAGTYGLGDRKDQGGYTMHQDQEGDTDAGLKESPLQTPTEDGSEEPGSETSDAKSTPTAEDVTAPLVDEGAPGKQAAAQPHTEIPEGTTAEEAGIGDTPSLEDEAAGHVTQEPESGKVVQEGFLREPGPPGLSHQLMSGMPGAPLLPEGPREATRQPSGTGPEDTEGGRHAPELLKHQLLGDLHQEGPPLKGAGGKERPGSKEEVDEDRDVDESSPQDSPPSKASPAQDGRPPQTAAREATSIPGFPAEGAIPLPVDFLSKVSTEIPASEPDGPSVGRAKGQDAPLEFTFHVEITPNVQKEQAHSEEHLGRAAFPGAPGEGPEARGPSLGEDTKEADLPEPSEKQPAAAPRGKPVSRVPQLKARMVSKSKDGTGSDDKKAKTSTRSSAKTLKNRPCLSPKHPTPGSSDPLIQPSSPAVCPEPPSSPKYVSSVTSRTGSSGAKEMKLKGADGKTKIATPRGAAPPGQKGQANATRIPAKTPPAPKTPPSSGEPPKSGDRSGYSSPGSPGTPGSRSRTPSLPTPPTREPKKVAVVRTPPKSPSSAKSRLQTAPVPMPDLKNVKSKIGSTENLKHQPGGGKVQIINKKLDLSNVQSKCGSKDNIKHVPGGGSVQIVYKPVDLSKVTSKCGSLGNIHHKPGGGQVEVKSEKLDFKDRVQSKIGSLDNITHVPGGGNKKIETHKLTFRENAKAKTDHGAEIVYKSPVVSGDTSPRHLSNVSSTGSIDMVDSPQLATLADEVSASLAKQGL
#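 His-tagged recombinant human tau (exons 2, 3, 10; 1 uM final) fibrillized with 30 uM sodium octadecylsulfate, 15 h at 37 C, in pH 7.4 HEPES buffer with 10 uM thioflavine S and 5 mM DTT. Reduced ThS fluorescence (450/510 nm) marks activity.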
# TSHR agonist: qHTS Assay for Agonists of the Thyroid Stimulating Hormone Receptor; Potency, µM (titrated, usually from 57.1 µM), without a hit: top-dose activation, usual class: activators; AID 926, 2007; HEK293-CNG-TSHR cells (CNG channel as cAMP sensor), membrane potential dye, cAMP; actives 0.48% (n = 73,000); Thyrotropin receptor (Homo sapiens), P16473; active = well fitted activation curve with a large enough effect in the main read-out, with a control signal flat, not every such curve was filed as active; inconclusive = small, poorly fitted or top-dose-only effect, or a change in a side signal; inactive = no such curve, though single readings can be large or run the other way; % of control where 0% means no effect;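 also: the control signal comes from parental cells without the receptor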
#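 HEK 293 cells stably expressing TSHR and a cAMP-gated CNG channel; parental CNG-only cells as counterscreen. Cells preloaded 60 min with membrane potential dye plus 100 uM RO 20-1724, then compound 30 min; fluorescence read at 590 nm.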
# ERK AVP block: qHTS Assay for Inhibitors of the ERK Signaling Pathway using a Homogeneous Screening Assay; HEK293-V1b, vasopressin-stimulated pERK AlphaScreen; Potency, µM (top dose mostly 57.5 µM), for the others: at the highest dose activity, negative = inhibition, usual class: inhibitors; actives 0.99% (n = 72,000); AID 995, 2007; also: % is scaled to controls: 0 for no effect and ±100 for the full control effect; nearly all actives have a fitted effect of over 55% in size
#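 Phosphorylated ERK1/2 detected via AlphaScreen bead proximity in lysates of V1b-expressing HEK293 cells given 25 nM vasopressin for 5 min after 30 min compound exposure (37 °C). AC50 from Hill equation; basal DMSO 0%, vasopressin 100%.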
# Numbers without * were called inactive; ? = inconclusive; · = not tested or not shown; [ ] = another dose, or the depositor's remark. Most compounds without a hit are left out; they make up all but 7.4% or so of the library. Unless noted, calls follow the shape of the dose curve; as a rule, active = well fitted curve in the direction sought with a large enough effect; inconclusive = small, poorly fitted or top-dose-only effect, or another doubt; inactive = no such curve, though single readings can be large; an effect the other way counts as inactive or inconclusive. Potency is read from the fitted curve at half-maximal effect.
SMILES,HEK293 cAMP cs,CRE-bla Fsk,Tau fil binding,TSHR agonist,ERK AVP block
COc1ccc(C2C(C(=O)N3CC(C)CC(C)C3)c3ccccc3C(=O)N2C)cc1 (configuration not stated),15.8µM*,-4.0%,-4.8%,?,10.3%
COCCn1c(=S)[nH]c2cc(C(=O)N3CCc4ccccc43)ccc2c1=O,15.8µM*,?,-16.4%,?,?
Cc1ccc(-c2nnn(CC(=O)N(c3ccc(F)cc3)C(C(=O)NC3CCCC3)c3ccco3)n2)o1 (configuration not stated),21.8%,6.5%,-12.9%,0.8%,6.4%
C=C(C)CNCCN,2.8%[11.4 µM],-5.6%[7.6 µM],7.6%[11.4 µM],1.1%[11.4 µM],-1.4%[11.5 µM]
O=C(CSc1nc2ccccc2c(=O)n1-c1ccccc1)NCc1ccco1,25.1µM*,9.6%,-6.5%,?,9.1%
C=CCC1C=CC(OC(=O)OCC)C(COC(=O)OCC)O1 (configuration not stated),-2.1%[11.4 µM],·,·,-1.9%[11.4 µM],8.8%[11.5 µM]
Cc1ccc(-c2nnn(CC(=O)N(Cc3cccs3)C(C(=O)NC(C)(C)C)c3ccc(C)o3)n2)o1 (configuration not stated),25.1µM*,?,32.3%,?,8.5%
COc1ccc(CN(C(=O)CN2C(=O)COc3ccccc32)C2CCCC2)c(OC)c1,20µM*,17.6%,2.0%,?,-3.0%
Cn1c(=O)[nH]c(=O)c2c1nc(Br)n2CCOc1ccccc1,-12.7%,3.16µM*,1.6%,-0.5%,?
CCSc1nnc(-c2cccc(S(=O)(=O)N(C)C)c2)n1-c1cc(OC)ccc1OC,5.01µM*,14.3%,3.2%,?,10.9%
Cc1ccccc1-c1nc(CS(=O)(=O)CC(=O)Nc2cc(F)ccc2F)c(C)o1,?,-16.4%,-8.3%,?,12.6µM*
Cc1cc(C)c2c(N)c(C(=O)N3CCN(c4ncccn4)CC3)sc2n1,3.5%,12.6µM*,3.4%,1.4%,3.3%
O=C(O)CCC/C=C\C[C@H]1[C@@H](/C=C\[C@@H](O)C2Cc3ccccc3C2)[C@H](F)C[C@H]1O,-6.4%,-4.3%,2.3%,6.5%,·
COc1cccc(-c2nc(=S)c3c(n2Cc2ccco2)CCCC3)c1,?,8.0%,15.8µM*,?,-14.4%
Cc1nc2ccc(Cl)cc2nc(C)/c1=N\O,-12.8%,2.3%,12.6µM*,-8.3%,-3.3%
COc1cc(-c2nnc(-c3cccs3)o2)cc(OC)c1OC,7.6%,2.51µM*,-1.1%,0.1%,-25.2%
CCN(CC)c1ccc(-n2c(C)c(C(C)=O)c(C(C)=O)c2C)cc1,15.8µM*,-11.0%,2.0%,?,-29.8%
C[C@H]1[C@H](C)OC(=O)C[C@H](O)C[C@H](O)C[C@H](O)CC[C@H](O)[C@H](O)CC(=O)C[C@H](O)[C@H](C(=O)O)[C@H](O)C[C@H](O[C@@H]2O[C@@H](C)[C@H](O)[C@@H](N)[C@@H]2O)C=CC=CC=CC=CCCC=CC=C[C@@](C)(O)[C@H]1O,?,1.4%[7.6 µM],23.7%[11.4 µM],?,-3.8%[11.5 µM]
c1ccc2c(c1)nnn2CN1CCOCC1,5.2%[11.4 µM],1.3%[7.6 µM],6.2%[11.4 µM],2.1%[11.4 µM],-12.7%[11.5 µM]
CCOC(=O)OCC,2.5%,-6.8%,8.1%,-10.9%,24.9%
O=C(Nc1c2c(nn1-c1ccc(Cl)cc1)CS(=O)(=O)C2)c1ccc2c(c1)OCO2,25.1µM*,-11.3%,0.5%,?,-22.5%
COc1ccccc1CCn1c(=O)c(-c2ccccc2)nc2cncnc21,3.98µM*,?,?,?,-25.1%
C=Cc1ccccc1Cl,12.9%,-5.4%,-0.7%,3.4%,20.3%
Cc1nc(SCC(=O)NCc2ccco2)c2c(C)c(C)sc2n1,12.8%,3.16µM*,8.1%,26.6%,-25.9%
COc1ccc(CNc2oc(COc3ccccc3)nc2C#N)cc1,6.1%,·,·,·,·
SMILES,HEK293 cAMP cs,CRE-bla Fsk,Tau fil binding,TSHR agonist,ERK AVP block
Fc1cccc(-c2cc3nc4c(c(N5CCC6(CC5)OCCO6)n3n2)CCCC4)c1,?,21.3%,4.1%,?,10.0%
Cn1c(SCC(=O)Nc2ccc(N3CCOCC3)c(Cl)c2)nnc1-c1ccccc1,-4.1%,-4.7%,10µM*,-9.7%,-7.2%
Nc1nc2nccc(-c3ccc(Cl)cc3)n2n1,2.0%,16.8%,1.4%,-7.6%,-8.3%
COc1ccc(OC)c(S(=O)(=O)N2CCCCCC2)c1,22.9%,1.6%,-5.5%,-0.1%,-21.6%
Cn1c(=O)[nH]c(=O)c2c1nc(N1CCCCC1)n2CCCSc1nc2ccccc2s1,12.5%,2.51µM*,64.0%,·,?
COc1cccc(Nc2ncc3ncc(=O)n(Cc4cccs4)c3n2)c1,15.8µM*,?,16.6%,?,-22.7%
COc1ccc(CNc2ccnc(-c3ccccc3C(F)(F)F)n2)c(OC)c1,7.94µM*,3.7%,-1.0%,?,-9.4%
COc1ccc(OC)c(N/C(=N\c2nc(C)cc(C)n2)NC(=O)c2ccco2)c1,25.1µM*,15.6%,0.5%,?,-10.6%
O=C(c1cc2nc(-c3ccco3)cc(C(F)(F)F)n2n1)N1CCN(c2ccccn2)CC1,-22.1%,?,25.1µM*,-5.2%,?
Cc1cccc(OCc2nc(C#N)c(NCc3ccc4c(c3)OCO4)o2)c1,15.8µM*,6.9%,12.8%,?,-13.1%
Cc1cc(NC(=O)CSc2nc3sc4c(c3c(=O)n2C)CCCC4)no1,-9.0%,-1.2%,9.5%,9.8%,-4.8%
Cc1cc(NC(=O)CSc2nnc(COc3ccccc3)n2Cc2ccco2)no1,-8.1%,6.8%,1.8%,-2.6%,-18.1%
Cc1ccc2c(c1)N(CC(=O)NCC1COc3ccccc3O1)C(=O)CO2 (configuration not stated),-48.9%,-17.1%,-16.7%,?,·
COC(=O)/C=c1/sc2nc3ccccc3n2c1=O,-1.7%,3.0%,5.4%,-3.0%[11.4 µM],?
O=C1NC(c2ccco2)Nc2ccccc21 (configuration not stated),18.0%,2.4%,-19.5%,-5.6%,-1.2%
Cc1ccc(-c2nnn(CC(=O)N(Cc3ccco3)C(C(=O)NC(C)(C)C)c3cccs3)n2)o1 (configuration not stated),20µM*,-0.5%,-8.2%,?,-17.1%
CN(C)CCCn1cnc2cc(Cl)c(Cl)cc21,1.9%[11.4 µM],2.0%[7.6 µM],-0.7%[11.4 µM],-1.7%[11.4 µM],-1.4%[11.5 µM]
Cc1onc(-c2ccccc2Cl)c1C(=O)Nc1cccnc1,9.3%,-6.7%,-0.1%,-2.3%,-6.5%
N=C(N)SCCN1CCCCC1,?,-7.8%[7.6 µM],4.2%[11.4 µM],?,3.7%[11.5 µM]
COc1ccc(-c2cc(CCCC(=O)NCCc3cc(OC)ccc3OC)no2)cc1,31.6µM*,?,82.0%,?,-19.2%
O=C(O)CCC(=O)Nc1ccc(C(=O)OC2CCCCC2)cc1,-3.4%,0.6%,3.7%,-5.0%,-13.2%
O=c1c(-c2cccs2)nc2cnc(Oc3ccccc3)nc2n1Cc1cccs1,18.2%,?,-7.9%,1.0%,13.2%
COc1ccc(O)c(/C=c2/sc3nc4cc(C)c(C)cc4n3c2=O)c1,31.6µM*,?,189.1%,?,2.6%
